# HepG2 tox – counter-screen for TGF-b inhibitors: cytotoxicity in HepG2 cells. actives 0.76% (n = 410,000). AID 588856. Potency, µM (top dose mostly 46.1 µM), for inactives: at the highest dose activity change, negative = cytotoxicity, most hits filed as cytotoxic. HepG2 CAGA-GFP viability, ATP luminescence, 18 h; also: potency is read from the fitted curve at half-maximal effect
#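 CellTiter-Glo luminescence gave cytotoxicity after 18 hours at 37 degrees C. The cells were HepG2 CAGA-GFP in 1% FBS DMEM, stimulated with 500 pg/mL TGF-beta after compound addition. %Activity was normalised to no-cell wells (complete cell-killing) and DMSO (no toxicity), and curves were fitted and classified.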
# TGFb inhibitor – blocks TGF-b signaling | HepG2 CAGA-GFP TGF-b/SMAD3 reporter, GFP fluorescence, 18 h; TGF-beta stimulated, 500 pg/mL final | actives 1.2% (n = 410,000) | Potency, µM (doses to about 46.1 µM), without a hit: at the top dose activity, negative = inhibition, hits mostly inhibitors; also: potency is read from the fitted curve at half-maximal effect; % is scaled to controls: 0 for no effect and ±100 for the full control effect; nearly all actives have a fitted effect of over 65% in size
#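 Using HEPG2 CAGA-GFP reporter cells at 1000 cells/well, we pinned test compounds, stimulated with recombinant TGF-beta (500 pg/mL final) and measured total well GFP after 18 h.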
# ATXN2 expr inh – reduces ATXN2 reporter expression in HEK-293 cells. actives 0.72% (n = 360,000). Potency, µM (titrated, usually from 57 µM), for the others: at the highest dose activity change, negative = inhibition, actives largely listed as inhibitors. HEK-293 ATXN2-luciferase reporter, luminescence, 24 h; also: potency is read from the fitted curve at half-maximal effect; % is scaled to controls: 0 for no effect and ±100 for the full control effect; nearly all actives have a fitted effect of over 55% in size
#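 qHTS (up to 57 uM final) was run with 24 h compound exposure of reporter cells at 37 °C. Each well was multiplexed: SteadyGlo luminescence measured ATXN2-luciferase expression after a fluorogenic Gly-Phe-AFC viability readout (25 uM final).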
# LDHA inh – LDHA (human) enzyme inhibition | purified LDHA, NADH/diaphorase-resazurin fluorescence; stronger effect = lower value | activity change, % (values are at about 110 or 230 µM) | AID 1347041 | actives 0.15% (n = 480,000); in the data active = activity change below about -30%; inconclusive = mostly about -25% to -30%;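 also: plate controls were DMSO wells for no effect and wells without enzyme for full effect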
#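 Resorufin fluorescence (ex540/em590), read at 0 and 20 min after diaphorase/resazurin addition, reports the NADH left after a 5 min room-temperature reaction of 2 nM human LDH5 with 0.06 mM NADH and 0.2 mM pyruvate.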
# mIDH1 inhibitor – blocks human mutant IDH1 R132H enzyme; Potency, µM (highest dose often 76.6 µM), for the others: top-dose activity change, negative = inhibition, most hits filed as inhibitors; AID 602179; actives 0.093% (n = 390,000); IDH1-R132H enzyme, NADPH consumption, diaphorase/resazurin fluorescence; O75874; also: potency is read from the fitted curve at half-maximal effect; % is scaled to controls: 0 for no effect and ±100 for the full control effect; nearly all actives have a fitted effect of over 65% in size
# Target sequence (O75874 whole entry R132H, stated change not applied): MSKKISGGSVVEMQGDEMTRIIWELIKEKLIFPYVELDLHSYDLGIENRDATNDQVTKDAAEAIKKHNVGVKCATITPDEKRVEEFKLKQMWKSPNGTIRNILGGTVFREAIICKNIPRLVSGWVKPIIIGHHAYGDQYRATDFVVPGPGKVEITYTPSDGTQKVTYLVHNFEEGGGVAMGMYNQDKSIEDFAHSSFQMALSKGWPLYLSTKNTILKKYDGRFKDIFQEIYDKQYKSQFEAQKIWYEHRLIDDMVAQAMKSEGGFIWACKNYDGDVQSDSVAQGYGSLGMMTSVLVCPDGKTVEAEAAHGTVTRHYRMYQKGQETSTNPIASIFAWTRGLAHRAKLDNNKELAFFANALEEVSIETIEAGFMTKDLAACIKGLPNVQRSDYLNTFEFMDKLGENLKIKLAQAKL
#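 IDH1-R132H (0.5 ug/mL) preincubated 30 min with compound, then NADPH (0.016 mM) and alpha-KG (2 mM) added; 80 min at RT, pH 7.5. Remaining NADPH coupled via diaphorase/resazurin to fluorescence (540/590 nm); concentration-response curves normalized to no-enzyme control.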
# S2 tox – reduces viability in counter-screen for ATXN expression inhibitors | AID 651635 | Potency, µM (titrated, usually from 56.7 µM), actives largely listed as cytotoxic | S2 cells (HEK-293 line with an ATXN2-luciferase reporter) viability, CellTiter-Fluor protease fluorescence, 24 h | actives 0.49% (n = 400,000); also: potency is read from the fitted curve at half-maximal effect; nearly all actives have a fitted effect of over 40% in size
# Active calls of the source: *; i = inactive; ? = inconclusive; nt = no result given; ! = not active in a repeat; [ ] = remark or other dose. A selection: hits, their analogues and other compounds. The true share with any hit is near 2.2%. Unless noted, calls follow the shape of the dose curve; as a rule, active = well fitted curve in the direction sought with a large enough effect; inconclusive = small, poorly fitted or top-dose-only effect, or another doubt; inactive = no such curve, though single readings can be large; an effect the other way counts as inactive or inconclusive.
SMILES,HepG2 tox,TGFb inhibitor,ATXN2 expr inh,LDHA inh,mIDH1 inhibitor,S2 tox
O=S(=O)(Nc1cccnc1)c1cccc(C(F)(F)F)c1,-8%,-8%,-5%,-1,-3%,i
COc1ccc(C(=O)COC(=O)CNC(=O)c2ccc(OC)cc2)cc1,5%,-10%,-7%,-9,-10%,i
CCc1cccc(CC)c1NC(=S)Nc1cccc(Cl)c1Cl,18µM*,?,1%,7,5%,i
CC1(C)CC(=O)c2c(C(F)(F)F)nn(-c3ccc(C(N)=O)c(NC4CCC(O)CC4)c3)c2C1 (centres undefined),nt,nt,0.097µM*,nt,nt,nt
O=C(Nc1ccc(NC(=O)c2ccco2)cc1)c1ccc2c(c1)OCCO2,6%,6%,16µM*,-4,8%,?
CC(C)(C)c1ccc(C(=O)Nc2ccc(CC(=O)O)cc2)o1,2%,-25%,0.4µM*,-5,3%,i
O=C1/C(=C/c2cccc(Br)c2)SC(=S)N1CCC(=O)N(CCO)c1ccccc1,-43%,?,0%,0,-3%,i
CCCCCCCn1c(=N)n(CC(O)c2ccco2)c2ccccc21 (centres undefined),22µM*,?,?,-3,10%,i
Cc1ccc(OCc2nc(C#N)c(NCCc3ccccc3)o2)cc1,-28%,22µM*,nt,-2,9%,nt
CC(=O)Nc1ccc(N/C(N)=N/c2nc(C)cc(C)n2)cc1,0%,10%,13%,-13,11%,i
CCc1ccn2cc(-c3ccc4c(c3)OCO4)nc2c1,-62%,-23%,3.5µM*,-3,9%,?
COc1c(C)cc(Br)cc1C(=O)Nc1ccc(C)cc1[N+](=O)[O-],5%,1%,-7%,1,9%,i
CC[C@H](C)[C@@H]1NC(=O)[C@H]([C@@H](C)CC)NC(=O)[C@@H](CC(C)C)NC(=O)[C@H](Cc2ccccc2)NC(=O)[C@H](Cc2ccccc2)NC(=O)[C@@H]2CCCN2C(=O)[C@@H]2CCCN2C(=O)[C@H](C(C)C)NC(=O)[C@H](CC(C)C)NC1=O,-3%,-8%,?,6,-5%,28µM*
OC(CNCC(c1ccco1)N1CCCCC1)c1ccccc1 (centres undefined),14%,2%,-9%,-31*,-2%,i
O=C1NC(=O)[C@@]2(CCOc3ccc(F)cc32)N1,nt,nt,0%,nt,nt,i
CC(=O)N1CC(C)Sc2ccc(S(=O)(=O)NC3CCCCC3)cc21 (centres undefined),-5%,-19%,-25%,-3,-6%,i
Cc1noc(/C=C/c2ccco2)c1S(=O)(=O)N1CCC(C(=O)Nc2ccc(F)c(Cl)c2)CC1,-10%,2.5µM*,nt,-3,5%,nt
COCCCn1cc(CN2CC(N3CCN(CCO)CC3)CS2(=O)=O)nn1 (centres undefined),nt,nt,21%,-1,nt,i
O=S(=O)(NCc1c(Cl)cccc1Oc1ccccc1)c1ccc(F)cc1,-45%,11µM*,nt,1,-3%,i
O=C(O)c1ccccc1CSc1nc2ccccc2n1Cc1ccccc1C(=O)O,7%,3%,5%,-32*,-6%,i
COc1ccc(CNCc2ccc([N+](=O)[O-])cc2)cc1OC,2%,2%,24%,-15,2%,?
CC(C)c1cccc(-c2csc(C(C)(O)c3ccc(F)c(F)c3)n2)c1 (centres undefined),20µM*,?,0%,5,nt,i
CN(C(=O)c1ccc(NC(=O)c2ccco2)cc1)c1ccccc1,7.9µM*,-2%,17%,-3,3%,nt
O=C(Nc1ccccc1)C1CCN(S(=O)(=O)c2ccc3c(c2)CCC3)CC1,nt,nt,nt,3,nt,nt
